Laboratory results: PubChem BioAssay (NCI)
Compounds without any hit were thinned out: in the full panel of roughly 83,000, 20% have a hit.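 Treatment: one concentration, 48 hours, 96-well format. Scoring: percent growth, with anything below 10 considered active.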 Values without a mark were called inactive. Active and inactive are the calls of the source.

What follows are compounds tested on HL-60(TB) leukemia (assay: NCI-60 one-dose screen, 48 h (100 = growth as untreated, 0 = no growth, -100 = all killed)). Settings: 10 µM unless noted.
With Cc1ccc(-c2c3c(N)nc(-c4ccncc4)nc3nc3c2c(C)nn3-c2ccccc2)cc1 the growth was 97%.
Compound COc1nc2c(c(=O)n1C)CN(c1ccccc1)C(=O)CN2C has a growth of 93% [100 µM].
For O=c1oc2cc(OS(=O)(=O)c3ccccc3)ccc2c2c1CCCCC2, the growth was 18.6%.
In the case of Oc1c(CNCCNCc2cc(Cl)cc(Cc3ccccc3)c2O)cc(Cl)cc1Cc1ccccc1, the growth is reported as -0.262% (active).
Work on CN(C)C=Nc1cc(Cl)ccc1Cl yielded a growth of 102%.
Compound COc1ccc(OC)c(Nc2nnc(-c3cc(OC)c(OC)c(OC)c3)o2)c1 has a growth of 95.5%.
Compound Clc1ccc(/C=C/c2nc(N3CCOCC3)c3nc(Cl)c(Cl)cc3n2)cc1 has a growth of 98.4%.
In the case of COc1ccc2c(c1)CC=C1[C@@H]2CC[C@]2(C)C(=O)/C(=N/O)C[C@@H]12, the growth is reported as 53.4%.
With CCC1CN2C(=N1)c1ccccc1-c1cc(Cl)ccc12 (stereo not given) the growth was 2.51% (active).
With CCCC(=O)OCC1OC(n2cnc3c(=S)nc[nH]c32)C(OC(=O)CCC)C1OC(=O)CCC (stereo not given) the growth was 32.1%.
COc1ccc(S(=O)(=O)NCCCNc2nccc(-c3c(-c4cccc(N)c4)nc4sccn34)n2)cc1 was tested, and the growth was 112%.
Cn1c(COC(=O)NCCn2ccnc2)nc2c(N3CCOCC3)nc(-c3ccccc3)nc21 was tested, and the growth was -37.5% (active).
In the case of Cc1c(-c2csc(-n3nc(C(F)(F)F)cc3C(F)(F)F)n2)no[n+]1[O-], the growth is reported as 97%.
With Cc1cc(NCCCCNc2ccnc3cc(Cl)ccc23)nc(Nc2ccc(C(=O)N3CCCC3)cc2)n1 the growth was 14.7%.
COc1ccc(C2C=C(c3ccc(N)cc3)N=C3SC=CN32)cc1OC (stereo not given) was tested, and the growth was 105%.
In the case of OC(c1cc(-c2ccc(C(F)(F)F)cc2)nc(-c2ccc(C(F)(F)F)cc2)c1)C1CCCCN1 (stereo not given), the growth is reported as -61.8% (active).
COC1NC(Cl)=C(C#N)C(C#N)(C#N)C1(C)C (stereo not given) was tested, and the growth was 92.9%.
With CCN1CCN(CCCN(C[C@H]2Cc3ccccc3CN2)[C@H]2CCCc3cccnc32)CC1 the growth was 62.8%.
In the case of CN(C)C(=O)c1cc2cnc(Nc3ccc(-c4csc5c(=O)cc(N6CCNCC6)oc45)cc3)nc2n1C1CCCC1, the growth is reported as -21% (active).
In the case of CN1C(=O)N(C)C2C1NN=c1s/c(=C\c3ccc(F)cc3)c(=O)n12 (stereo not given), the growth is reported as -22.4% (active).
N#C/C(=C\c1ccc(-c2cccc(Cl)c2)o1)C(=O)Nc1ncc(Cc2ccc(Cl)cc2)s1 was tested, and the growth was 83.9%.
CCOC(=O)[C@@H](C)C[C@H](Cc1ccccc1)NC(=O)c1csc([C@@H](C[C@H](C(C)C)N(C)C(=O)[C@@H](NC(=O)[C@H]2C[C@H](O[Si](C)(C)C(C)(C)C)CCN2C)C(C)C)OC(C)=O)n1 was tested, and the growth was -36.9% [9.25 µM] (active).
For N#C/C(=C\c1ccccc1Cl)c1cc2ccccc2[nH]1, the growth was 98.8%.
CCOc1ccc(Nc2ccnc3cc(Cl)ccc23)cc1 was tested, and the growth was -25.6% (active).
With CC(C)=CCC/C(C)=C/CC/C(C)=C/CC/C=C(\C)CC/C=C(\C)CCC(=O)Nc1ccn(C2OC(CO)C(O)C2(F)F)c(=O)n1 (stereo not given) the growth was -21.3% (active).
Work on CCN(CC)CCC(CNc1c(C)cnc2cc(Cl)ccc12)c1ccc(Cl)cc1 (stereo not given) yielded a growth of 52.5%.
CCc1ccc(/C(C#N)=C/C=C/c2ccccc2)cc1 was tested, and the growth was -1.39% (active).
In the case of CCCCCCCCCc1cc[n+](CC(=O)c2ccc([N+](=O)[O-])cc2)cc1, the growth is reported as -40.4% (active).
O=C(CN1CCN(c2cc3c(cc2F)c(=O)c(C(=O)O)cn3C2CC2)CC1)Nc1ccc(C(=O)/C=C/c2ccc(Cl)cc2)cc1 gave a growth of 134%.
Work on Cc1ccc(Cl)cc1Nc1nc(C(F)(F)F)ccc1C(=O)N/N=C/c1c(Cl)cccc1Cl yielded a growth of 17.3%.
In the case of CCCCCCCCCCSc1ncnc2nc[nH]c12, the growth is reported as 73.9%.
In the case of COc1ccc(C[n+]2c3ccccc3n3c4ccc(N)cc4ccc32)c(OC)c1OC, the growth is reported as -6.46% (active).
CCN(CC)CCOC(=O)c1ccc(NC(=O)Nc2cccc(Cl)c2)cc1 showed a growth of 103%.
CC1(C)CC(=O)C2=C(C1)C(c1ccc(Cl)cc1)n1ncc(C#N)c1N2 (stereo not given) showed a growth of 97.9%.
C#CCOC(=O)C(N)CSSCC(N)C(=O)O (stereo not given) showed a growth of 120%.
In the case of O=C(NCCO)C(F)(F)F, the growth is reported as 103%.
For C[Si](C)(C)C(c1ccccc1)c1ccccc1, the growth was 80.5%.
For O=C1C=CC(=O)N1C1c2ccccc2-c2ccccc21, the growth was 77.7%.
Compound Nc1cccc2cccc(O)c12 has a growth of 82.9%.
Cc1ccc(C(=O)N/N=C/c2cccc([N+](=O)[O-])c2)cn1 was tested, and the growth was 74%.
